Measurements reported in PubChem BioAssay (NCI).
Compounds without any hit were thinned out: in the full panel of roughly 79,000, 15% have a hit. Cut-off read from the data, not from the text of the source: active = growth inhibition above about 70%; inactive = the rest.

Tests used:
[1] = NCI Yeast Anticancer Drug Screen. Data for the rad50 strain (AID 155);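 note: 0% = growth of vehicle-only cultures of the same strain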; conditions: S. cerevisiae rad50 strain growth inhibition; at 50.0 µM; stronger effect = higher value
In short: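 Cells are treated with compound, grown, and their growth is then scored against vehicle-only cultures of the same repair-deficient yeast strain.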

[2] = NCI Yeast Anticancer Drug Screen. Data for the mec2-1 strain (AID 157); conditions: S. cerevisiae mec2-1 strain, at 50.0 µM, stronger effect = higher value
In short: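 Yeast mec2-1 mutant treated with compound. Readout: growth inhibition vs vehicle controls.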

[3] = NCI Yeast Anticancer Drug Screen. Data for the sgs1 mgt1 strain (AID 161);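 note: 0% = growth of cultures given vehicle only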; conditions: S. cerevisiae sgs1 mgt1 strain, at 50.0 µM, stronger effect = higher value
In short: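 Genetically altered yeast, compound exposure, growth inhibition relative to vehicle.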

[4] = NCI Yeast Anticancer Drug Screen. Data for the cln2 rad14 strain (AID 165);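 note: 0% = growth equal to vehicle treated cultures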; conditions: S. cerevisiae cln2 rad14 strain, at 50.0 µM, stronger effect = higher value
In short: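 cln2 rad14 yeast strain; compound exposure; growth inhibition read vs vehicle controls.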

[5] = NCI Yeast Anticancer Drug Screen. Data for the bub3 strain (AID 167); conditions: S. cerevisiae bub3 mutant strain, at 50.0 µM, stronger effect = higher value
In short: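 Part of a panel of yeast mutants defective in DNA damage repair or cell cycle regulation. Each strain is grown with compound, and inhibition is calculated relative to solvent-treated cultures.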

[6] = NCI Yeast Anticancer Drug Screen. Data for the mlh1 rad18 strain (AID 175); conditions: S. cerevisiae mlh1 rad18 strain growth inhibition; at 50.0 µM; stronger effect = higher value
In short: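 Yeast w/ defined DNA-repair lesions; compound exposure; growth vs vehicle controls → % inhibition.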

Measured: growth inhibition

NC1=Nc2ccccc2Sc2nncn21
inactive: [1] -18.2% | [2] -43.9% | [3] -10.7% | [4] -10.6% | [5] 0.1% | [6] -4.35%

CN1C(c2ccccc2)=C(C#N)C(=O)CC(c2ccccc2)N1C (stereo not given)
inactive: [1] 26.1% | [2] 11.6% | [3] 30.2% | [4] 14.8% | [5] 11.4% | [6] 21.2%

COC(=O)C1CN=CN1CCc1ccccc1 (stereo not given)
inactive: [1] -2.05% | [2] -10.6% | [3] 5.25% | [4] 12.4% | [5] 2.5% | [6] 45.8%

O=C1NC(=O)C(c2ccc(Cl)c(Cl)c2)N1 (stereo not given)
inactive: [1] 11.2% | [2] -10% | [3] -13.2% | [4] -13.7% | [5] -12.9% | [6] -3.55%

CCN(C/C=C/CN(CC)C(=S)Nc1ccccc1)C(=S)Nc1ccccc1
inactive: [1] 29.6% | [2] -7.85% | [3] 5.2% | [4] 18.8% | [5] -1.1% | [6] 9.8%

COCC(=O)Oc1ccc[nH]c1=O
inactive: [1] 1.55% | [2] 2.6% | [3] 7.85% | [4] -17.1% | [5] -7.25% | [6] 22.2%

CCOC(=O)C1=NC(c2ccccc2)N(c2ccccc2)C1c1ccccc1 (stereo not given)
inactive: [1] -9% | [2] -8.5% | [3] 17.9% | [4] -0.75% | [5] 10.3% | [6] 8.3%

CCC(=O)n1cc2ccc([N+](=O)[O-])cc2n1
inactive: [1] 1.35% | [2] 1.35% | [3] -4% | [4] -57.8% | [5] 13.2% | [6] -3.05%

COc1cc(Br)c(CC(=O)c2ccc3c(c2)OCO3)cc1OC
inactive: [1] 1.65% | [2] 12.8% | [3] 7.9% | [4] -0.7% | [5] 0% | [6] 15.2%

Cc1cccc(C)n1
inactive: [1] -1.85% | [2] -22.1% | [3] -3.15% | [4] -1.85% | [5] -6.55% | [6] -21.4%

O=C(O)c1oc(C(=O)O)c(C(=O)O)c1C(=O)O
inactive: [1] -15% | [2] -38.1% | [3] -18.6% | [4] -28.6% | [5] -32.1% | [6] 7.6%

O=C(CC1C(=O)Nc2ccccc2S1=O)Nc1ccc(Cl)cc1 (stereo not given)
inactive: [1] 41.9% | [2] 38% | [3] 59.8% | [4] 18.4% | [5] 48% | [6] 56.3%

CNC(=O)Nc1ccc(OC)cc1OC
inactive: [1] 3% | [2] -6.2% | [3] -8.35% | [4] -66.5% | [5] 3.2% | [6] -18.6%

O=C(O)c1cscc1Cc1ccccc1
inactive: [1] 0.9% | [2] -2.25% | [3] -1.7% | [4] -21.1% | [5] -20.8% | [6] 5.45%

CN(C)NC(=O)Nc1ccc2ccccc2c1
inactive: [1] -39.4% | [2] -30.7% | [3] -8.55% | [4] -41% | [5] -24.2% | [6] -24.4%

O=C(O)c1cccnc1C(=O)Nc1cccc2ccccc12
inactive: [1] 13.1% | [2] 13.4% | [3] 12.6% | [4] 0.9% | [5] 10.2% | [6] -16.6%

CSC1=NC(C)(C)N=C(Oc2cc(Cl)cc(Cl)c2)N1
inactive: [1] -14.9% | [2] -22.3% | [3] -24.9% | [4] -8.7% | [5] -27.5% | [6] -9.8%

COc1ccc(C2=CSc3ccccc3N2)cc1
inactive: [1] 11.2% | [2] 15.8% | [3] 42.3% | [4] 6.1% | [5] 36.3% | [6] 11.4%

N#CC1(Cl)CC2CC1C1N=NN(c3ccccc3)C21 (stereo not given)
inactive: [1] -24.6% | [2] -15.3% | [3] -0.25% | [4] -58% | [5] 25.6% | [6] 0.75%

O=c1[nH]c(-c2cccc(F)c2)nc2ccccc12
inactive: [1] 16.9% | [2] -10.9% | [3] 3.1% | [4] 19.2% | [5] -7.4% | [6] 10.2%

COC1OC2COC(C2O)C1OS(=O)(=O)c1ccc(C)cc1 (stereo not given)
inactive: [1] -3.2% | [2] 9.7% | [3] 9.2% | [4] -46.1% | [5] -12.3% | [6] -13.3%

Clc1cccc[n+]1CCc1ccccc1
inactive: [1] 9.4% | [2] 22.9% | [3] 5.3% | [4] -4.55% | [5] 7.55% | [6] 44%

CN(C)Cc1cc(Cl)c(O)c(CN(C)C)c1
inactive: [1] -17.6% | [2] -43.5% | [3] -38.4% | [4] 23.7% | [5] -30.6% | [6] 15.1%

CC(CS(=O)(=O)Cc1ccccc1)C(N)=O (stereo not given)
inactive: [1] -4.8% | [2] 38.1% | [3] 14.3% | [4] 30.1% | [5] -9.95% | [6] -17.1%

CC(C)(C)NC(=O)CCC1C(C(=O)NC(C)(C)C)C2(Cl)C(Cl)=C(Cl)C1(Cl)C2(Cl)Cl (stereo not given)
inactive: [1] 6.2% | [2] 12% | [3] 1.6% | [4] 9.8% | [5] 15.6% | [6] -2.05%

CCS(=O)(=O)CC(C)O (stereo not given)
inactive: [1] 13.7% | [2] -11.3% | [3] -4.2% | [4] 10.1% | [5] 11% | [6] -7.95%

O=CN1CCN(c2ccc3ccc(=O)[nH]c3n2)CC1
inactive: [1] -4.45% | [2] -24.2% | [3] 19.5% | [4] 9% | [5] -5.05% | [6] -14.2%

Cc1cc(O)c(C(C)C)cc1CN1CCCCC1
inactive: [1] 0% | [2] -25.1% | [3] -14.2% | [4] 0.15% | [5] -2.85% | [6] -3.3%

CC(=O)C1CCCCCCC1=O (stereo not given)
inactive: [1] 16.1% | [2] -5.35% | [3] 4.9% | [4] -15.8% | [5] -11.8% | [6] 16.1%

CCCC(=O)NC(C)(C)C
inactive: [1] 8.8% | [2] -5.3% | [3] -33.9% | [4] 2.9% | [5] 6.2% | [6] -21%

Cc1ccc(C)c(OC(=O)Nc2ccccc2)c1
inactive: [1] -3.15% | [2] 4.8% | [3] -10.1% | [4] -4.1% | [5] -3.7% | [6] -11.9%

O=C1OC(c2cccc(Cl)c2)=N/C1=C\c1ccccc1
inactive: [1] 13.9% | [2] 2.85% | [3] 13.5% | [4] 14.8% | [5] 10.9% | [6] -5.05%

O=Cc1ccc(/C=C/C(=O)O)cc1
inactive: [1] -1.55% | [2] -10.1% | [3] -4.85% | [4] 5.9% | [5] -8.55% | [6] 1.1%

CCCCOc1ccc2nc(C)cc(N/N=C/c3ccc(OC)c4ccccc34)c2c1
inactive: [1] 46.4% | [2] 19.6% | [3] 44.1% | [4] 42.9% | [5] -2.35% | [6] 41.1%

CN(C)c1ccc(N=Nc2cccc3ncccc23)cc1
inactive: [1] 2.1% | [2] 26.6% | [3] 67.5% | [4] 31.1% | [5] 65.5% | [6] 66%

Cc1cc2c(CC(=O)O)[nH]nc2c(C(=O)O)c1C
inactive: [1] 1.4% | [2] -10.4% | [3] -13.2% | [4] 4.8% | [5] 8.25% | [6] -0.55%

CCS(=O)CCCN1CCc2ccccc2C1 (stereo not given)
inactive: [1] 25.5% | [2] -0.95% | [3] 13.9% | [4] -33% | [5] -3% | [6] -5.95%

CC(C)(C)c1nc2c(o1)C(=Nc1ccc(F)cc1)c1ccccc1C2=O
inactive: [1] 8.6% | [2] 3.15% | [3] 14.7% | [4] 38.1% | [5] 0.65% | [6] -2.5%

Cc1ccc(/C=C/C(=O)c2sc(C(N)=S)nc2C)cc1
inactive: [1] 35.9% | [2] 14.2% | [3] 8.15% | [4] 16.3% | [5] 11.2% | [6] 39%

COC(=O)C1(C)CCCC2(C)C3CC(O)C(C(C)C)=CC3(O)CCC12 (stereo not given)
inactive: [1] 10.2% | [2] -4.65% | [3] 15.9% | [4] -12.6% | [5] -1% | [6] 15.3%
